Bioassay records deposited in PubChem BioAssay by National Center for Advancing Translational Sciences (NCATS).
TDP1 cell noCPT: qHTS for Inhibitors of human tyrosyl-DNA phosphodiesterase 1 (TDP1): qHTS in cells in absence of CPT; DT40 Tdp1-/- hTDP1 cells, no CPT, ATP luminescence, 48 h; 420,000 compounds, 15% hits; Potency, µM (highest dose often 46.2 µM), most hits filed as inhibitors; also: nearly all actives have a fitted effect of over 55% in size
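Seeded 400 DT40-hTDP1 cells/well (vehicle DMSO, no 20 nM CPT); pinned compounds; ≥48 hr at 37 °C; CellTiter-Glo luminescence as viability measure.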
HT1080 IDH1KD tx: toxicity to HT-1080 IDH1 knockdown cells (counter line) | AID 686971 | HT-1080 IDH1 knockdown viability, ATP luminescence, 48 h | Potency, µM (top dose mostly 46.1 µM), usual class: cytotoxic | 360,000 compounds, 2% hits
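Knockdown cells (IDH1KD HT-1080) received compounds 2 h after plating at 750 cells/well and were kept 48 h at 37 °C in 5% FBS RPMI. A CellTiter-Glo luminescence read gave % activity for curve fitting.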
HT1080NT lethal: kills 2HG-producing HT-1080-NT fibrosarcoma cells; AID 686970; HT-1080-NT fibrosarcoma viability, CellTiter-Glo ATP luminescence, 48 h; Potency, µM (titrated, usually from 46.1 µM), most hits filed as cytotoxic; 360,000 compounds, 1.6% hits;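 also: NT is the 2HG producing partner of a matched IDH1 knockdown line; nearly all actives have a fitted effect of over 55% in size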
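Compounds were tested in concentration-response format on HT-1080-NT cells for 48 hours at 37 degrees C. Cell viability came from CellTiter-Glo luminescence; curves were classified by r2, response magnitude and activity.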
IL-1B inflam inh: inhibitors of inflammasome signaling (IL-1 beta secretion) | THP-1 LPS/ATP IL-1B secretion, AlphaLISA, 16 h; stronger effect = lower value | 360,000 compounds, 4.7% hits | activity change, % at 57.5 µM; in the data active = activity change below about -50%; inconclusive = mostly about -30% to -49%
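THP-1 cells pretreated 1 hr with compounds (up to 57.5 uM final), then stimulated with LPS (250 ng/mL final) plus ATP (1.25 mM final); secreted IL-1B measured by AlphaLISA after 16 hr, decreased signal indicating inhibition.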
TDP1 cell CPT: growth inhibition of DT40 Tdp1-/-;hTDP1 cells with camptothecin (screen for TDP1 inhibitors) | chicken DT40 Tdp1-/-;hTDP1 cells + 20 nM CPT, ATP luminescence, 48 h | Potency, µM (top dose mostly 46.2 µM), usual class: inhibitors | 420,000 compounds, 12% hits | AID 686979; also: nearly all actives have a fitted effect of over 55% in size
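Chicken DT40 Tdp1-/- cells complemented with human TDP1, 400 cells/well, exposed to compounds plus 20 nM camptothecin for at least 48 h at 37 C; viability read as ATP content by CellTiter-Glo luminescence.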
Large screens that a line does not name were inactive. Rows were chosen to be rich in hits. Some 19% of all compounds tested hit in one or more screens of this group. Unless noted, calls follow the shape of the dose curve; as a rule, active = well fitted curve in the direction sought with a large enough effect; inconclusive = small, poorly fitted or top-dose-only effect, or another doubt; inactive = no such curve, though single readings can be large; an effect the other way counts as inactive or inconclusive.

COc1ccc(C(=O)Nc2ccc(Cl)c(S(=O)(=O)N3CCOCC3)c2)cc1	TDP1 cell noCPT inconclusive, HT1080NT lethal 3.7µM, IL-1B inflam inh -75, TDP1 cell CPT inconclusive
O=C(COC(=O)c1ccc(Cl)c(S(=O)(=O)N2CCCC2)c1)NCc1ccccc1	TDP1 cell CPT inconclusive
O=C(CNc1ccccc1)N/N=C/c1c(O)ccc2ccccc12	TDP1 cell noCPT 6.5µM, HT1080 IDH1KD tx 12µM, HT1080NT lethal 10µM, TDP1 cell CPT 10µM
Cc1ccc(-c2nc3c4ccccc4ccn3c2Cc2cccc(Cl)c2)cc1	TDP1 cell noCPT inconclusive, HT1080 IDH1KD tx inconclusive, HT1080NT lethal inconclusive, TDP1 cell CPT inconclusive
O=C(N[C@@H](Cc1c[nH]c2ccccc12)C(=O)O)C1CCN(S(=O)(=O)c2ccc(Cl)cc2)CC1	none
COc1ccc(CN2CCCC(n3cc(C(=O)N4CCCCC4)nn3)C2)c(OC)c1C (stereo not drawn)	none (no result: HT1080 IDH1KD tx, HT1080NT lethal, IL-1B inflam inh)
COc1ccc(CCNC(=O)c2cc3c(s2)-c2ccccc2OC3)cc1OC	TDP1 cell noCPT 12µM, TDP1 cell CPT inconclusive (no result: HT1080 IDH1KD tx, HT1080NT lethal, IL-1B inflam inh)
O=C(Nc1ccc(N2CCOCC2)c(Cl)c1)c1cc(F)c(F)cc1Cl	TDP1 cell noCPT inconclusive, IL-1B inflam inh -58, TDP1 cell CPT inconclusive
O=C(Nc1ccc(S(=O)(=O)NCC2CCCO2)cc1)c1ccc(Cl)cc1[N+](=O)[O-] (stereo not drawn)	TDP1 cell noCPT inconclusive, TDP1 cell CPT 8.2µM
CCc1cc(C(=O)Nc2cc(S(=O)(=O)N(CC)CC)ccc2N2CCN(C)CC2)sc1C	none
O=C(COc1coc(CN2CCc3ccccc32)cc1=O)NCCc1ccccc1	TDP1 cell noCPT 18.4µM, TDP1 cell CPT inconclusive
COc1cc(NC(=O)CSc2nnc3ccc(-c4cccnc4)nn23)cc(OC)c1	none
CCN(CC)CCn1nc2c3c(cccc3c1=O)-c1ccccc1-2	TDP1 cell noCPT 0.016µM, HT1080 IDH1KD tx 21µM, HT1080NT lethal 15µM, IL-1B inflam inh -99, TDP1 cell CPT 0.52µM
COc1ccccc1CCNC(=O)Cn1c(=O)oc2ccccc21	TDP1 cell noCPT inconclusive, TDP1 cell CPT 20.6µM
COc1ccc(CCc2ccnc3ccccc23)cc1	TDP1 cell noCPT 21µM, HT1080 IDH1KD tx inconclusive, IL-1B inflam inh -62, TDP1 cell CPT inconclusive
COc1ccc(-c2nnc(C3CCN(C(=O)c4ccccc4F)CC3)o2)cc1	TDP1 cell noCPT 4.6µM, TDP1 cell CPT 5.2µM (no result: HT1080 IDH1KD tx, HT1080NT lethal, IL-1B inflam inh)
CN1CCN(S(=O)(=O)c2ccc(N3CCN(S(=O)(=O)/C=C/c4ccccc4)CC3)nc2)CC1	TDP1 cell noCPT inconclusive, TDP1 cell CPT 18µM
C=CCNC(=O)c1n[nH]c2c1CC(C(C)(C)CC)CC2 (stereo not drawn)	TDP1 cell noCPT inconclusive, TDP1 cell CPT inconclusive
CC(C)[C@H](NC(=O)c1c(F)cccc1F)C(=O)N1CCN(c2ccc(F)cc2)CC1	TDP1 cell noCPT 21µM, TDP1 cell CPT inconclusive
CCOc1ccc(NC(=S)Nc2cccc3ccccc23)cc1	TDP1 cell CPT inconclusive
CC(=O)Nc1c(C#N)c(-c2ccccc2)c(C#N)c(=O)n1-c1ccc(C)cc1	none
COc1ccc(CC2(CO)CCN(Cc3cnn(-c4ccccc4OC)c3)CC2)cc1	TDP1 cell noCPT 10µM, TDP1 cell CPT inconclusive
CN1C(=O)C2CCCCN2c2ccc(C(=O)NCc3ccccc3Br)cc21 (stereo not drawn)	TDP1 cell CPT inconclusive (no result: HT1080 IDH1KD tx, HT1080NT lethal, IL-1B inflam inh)
COC(=O)C1=C(C#N)NC(C)=C(C(=O)OC(C)C)C1c1cccc([N+](=O)[O-])c1 (stereo not drawn)	TDP1 cell noCPT 18.8µM, TDP1 cell CPT 29.9µM (no result: HT1080 IDH1KD tx, HT1080NT lethal, IL-1B inflam inh)
CCOC(=O)[C@@H]1[C@H]2COc3ccc(Br)cc3[C@H]2N2C(=O)N(c3ccc(C(F)(F)F)cc3)C(=O)[C@]12C	TDP1 cell noCPT 12µM, TDP1 cell CPT inconclusive
Cc1ccc(NS(=O)(=O)c2c(C(=O)N3CCOCC3)c(C)n(C)c2C)cc1C	none
Cc1cc(C)nc(Nc2ccccc2F)n1	none
O=c1cc[nH]c2ccc(OC(F)(F)F)cc12	none
CC1=CC(C)(C)Nc2ccc(C)cc21	none
COC(=O)[C@@]1(C)[C@H]2C(=O)N(C)C(=O)[C@H]2[C@H]2CN(C)C(=NC3CCCCC3)N21	none
O=c1[nH]c(NCCO)nc2c1C1(CCCCC1)Cc1ccccc1-2	TDP1 cell noCPT inconclusive, HT1080NT lethal inconclusive, TDP1 cell CPT inconclusive
